EWS-Fli block = EWS/Fli-driven NR0B1 reporter inhibitors, primary screen, A673 cells, NR0B1 luciferase, luminescence, MLPCN library; viability-normalised; inhibition, % at 12.6 µM; hit rate 0.67% among 350,000; AID 651661, 2012;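 active = mean inhibition of at least 50% after viability correction, with every replicate also passing that limit; inconclusive = mean reaches 50% but only one of two replicates passes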;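 also: firefly luciferase signal divided by Alamar Blue viability fluorescence both relative to DMSO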
LGR2 antag = inhibitors of bursicon-induced LGR2 CRE-luciferase signal, primary screen, cell-based, HEK293, CRE-luciferase reporter, bursicon stimulation; Drosophila bursicon receptor LGR2 (rickets); bursicon-stimulated, 4 h; inhibition, % at 9.99 µM; hit rate 0.35% among 380,000; AID 720647, 2013;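 active = drop in luminescence signal, shown as inhibition above about 50% in the replicate tests, limit read from the data, passing the limit was not always enough; inconclusive = probably only some replicates passing the limit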;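 also: agonist challenge used bursicon conditioned medium at about half maximal strength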
TWEAK Fn14 block = inhibitors of TWEAK-Fn14 signaling, primary screen, luciferase reporter cells, uHTS; TWEAK-stimulated Fn14 reporter cells, luciferase luminescence, 8 h; inhibition, % at 10 µM; hit rate 2% among 360,000; in the data active = inhibition above about 50%
PAX8 inh HTS = inhibitors of PAX8-driven TPO luciferase reporter, primary screen, RMG-I cells, single concentration. SteadyGlo, 24 h. AID 652154, 2013. hit rate 1.2% among 360,000. inhibition, % at 12.6 µM;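 active = mean replicate inhibition at least 60% with every replicate also reaching 60%; inconclusive = only one of the two criteria is met; inactive = mean below 60% and not all replicates reaching 60%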;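 also: luciferase light reporting Pax8 driven TPO promoter activity; plate controls were median of neutral control wells for no effect and mitoxantrone controls for full effect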
LMP1 NFkB inh = EBV LMP1-driven NF-kappaB luciferase reporter inhibitors, primary screen, cell-based, luminescence, single point; LMP1-induced NF-kappaB luciferase reporter cells; inhibition, % at 12.5 µM; hit rate 0.69% among 350,000; in the data active = inhibition above about 41%; inconclusive = no clear call, values can overlap the other calls;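 also: 0% = neutral control wells and 100% = reference inhibitor control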
TROY NFkB inh = inhibitors of TROY-driven NF-kB signaling, primary screen, Q293 LMP1-TROYcd cells, NF-kB luciferase, uHTS; inhibition, % at 10 µM; hit rate 0.98% among 360,000; AID 1347056, 2019; Q293 LMP1-TROYcd NF-kB luciferase reporter, 4 h;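 active = compounds whose plate-normalised and pattern-corrected inhibition of the luciferase reporter signal at the single screening dose is 50% or more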
Starred values were filed as active, the others as inactive. Sampled rows, rich in hits. Any-hit rate of the full collection: about 3.2%.

Screening COc1ccc(Nc2ncnc3c2cnn3-c2ccccc2)cc1OC returned EWS-Fli block -46.6, LGR2 antag -58.9, TWEAK Fn14 block 5.1, PAX8 inh HTS -52.4, LMP1 NFkB inh -11.6 and TROY NFkB inh -42.9.
`O=S(=O)(N[C@@H]1CC[C@@H](CCn2cc(-c3ccccn3)nn2)O[C@H]1CO)c1cccc(Cl)c1` gave EWS-Fli block -2.1, LGR2 antag -12.5 and PAX8 inh HTS 20.5.
`Cc1noc(C)c1S(=O)(=O)Nc1ccc2c(c1)C(=O)N([C@@H](C)CO)C[C@H](C)[C@@H](CN(C)S(=O)(=O)c1ccc(F)cc1)O2` gave EWS-Fli block 7.3 and LGR2 antag -13.8.
`CCCCc1ccc(NC(=O)CSc2nc(=O)n(CCN(CC)CC)c3c2CCCC3)cc1` gave EWS-Fli block 27.7, LGR2 antag 11.4, TWEAK Fn14 block -7.5, PAX8 inh HTS inconclusive, LMP1 NFkB inh -20.5 and TROY NFkB inh 54.2*.
`CCCCCCCn1c2c(c(=N)c3ccccc31)CCC2` gave EWS-Fli block 58.1*, LGR2 antag 27.2, TWEAK Fn14 block 56.2*, PAX8 inh HTS 100.4*, LMP1 NFkB inh 21.3 and TROY NFkB inh 46.3.
Screening COc1ccc(NC(=O)c2sc3nc(C)nc(N4CCN(c5ccccn5)CC4)c3c2C)cc1Cl returned EWS-Fli block -6.0, LGR2 antag 1.5, TWEAK Fn14 block 1.6, PAX8 inh HTS 22.1, LMP1 NFkB inh 16.2 and TROY NFkB inh 5.9.
COc1ccc(CN(C)C[C@@H]2OCCCC[C@H](C)Oc3ccc(NS(=O)(=O)c4ccc(C)cc4)cc3C(=O)N([C@H](C)CO)C[C@H]2C)cc1 was read as EWS-Fli block 10.7, LGR2 antag 14.4 and PAX8 inh HTS 82.3*.
Screening COCC(=O)N(C)C[C@@H]1Oc2ncc(C#CC(C)(C)O)cc2C(=O)N([C@@H](C)CO)C[C@@H]1C returned EWS-Fli block -11.6, LGR2 antag 7.7 and PAX8 inh HTS -17.8.
Screening CC(C)c1ccc(-c2nnn(CCC(=O)O)n2)cc1 returned TWEAK Fn14 block 87.2*, LMP1 NFkB inh 44.9* and TROY NFkB inh 47.8.
Screening CN(C)CCCNC(=O)C[C@@H]1CC[C@H]2[C@H](COc3ccc(NS(C)(=O)=O)cc3C(=O)N2C)O1 returned EWS-Fli block -21.8, LGR2 antag 24.5 and PAX8 inh HTS -43.6.
CNc1ccc(Br)cc(C(=O)/C=C/c2cccc(Cl)c2Cl)c1=O was read as EWS-Fli block 47.9, LGR2 antag 23.0, TWEAK Fn14 block 37.5, PAX8 inh HTS 3.8, LMP1 NFkB inh inconclusive and TROY NFkB inh 7.2.
C/C(=N\NC(=O)c1cc(-c2cccs2)nc2ccccc12)c1ccccn1 was read as EWS-Fli block -3.3, TWEAK Fn14 block -64.5, PAX8 inh HTS 79.3*, LMP1 NFkB inh 72.4* and TROY NFkB inh -12.0.
`C[C@@H]1CCCCO[C@H](CN(C)Cc2ccc(Cl)c(Cl)c2)[C@@H](C)CN([C@@H](C)CO)C(=O)c2cc(NS(=O)(=O)c3ccc(F)cc3)ccc2O1` gave EWS-Fli block -7.8, LGR2 antag -4.0 and PAX8 inh HTS 39.2.
For Cc1ccc(S(=O)(=O)N[C@@H]2CC[C@@H](CCn3cc(C4CCCCC4)nn3)O[C@H]2CO)cc1 the results were EWS-Fli block 1.5, LGR2 antag 9.7 and PAX8 inh HTS 12.8.
`Cc1c(/C=N/NC(=O)CNc2ccccc2)c2ccccn2c1C(=O)c1ccncc1` gave EWS-Fli block 9.8, LGR2 antag 7.4, TWEAK Fn14 block 61.8*, PAX8 inh HTS -7.0, LMP1 NFkB inh 1.1 and TROY NFkB inh 21.0.
For COc1ccc(C(=O)N/N=C/c2ccc(OC)c(CN3CCCc4ccccc43)c2)cc1 the results were LGR2 antag -3.8, TWEAK Fn14 block 57.7*, LMP1 NFkB inh -1.8 and TROY NFkB inh -12.5.
Screening CCCCNc1nc(N)nc(-c2cc(Cl)ccc2O)n1 returned LGR2 antag 1.5, TWEAK Fn14 block 81.8*, PAX8 inh HTS -287.9, LMP1 NFkB inh -40.3 and TROY NFkB inh 28.2.
Screening CCc1nnc(NC(=O)c2cc3ccccc3oc2=O)s1 returned TWEAK Fn14 block 3.7, PAX8 inh HTS 10.1, LMP1 NFkB inh 1.8 and TROY NFkB inh -33.6.
Screening C[C@H](CO)N1C[C@H](C)[C@H](CN(C)Cc2ccc3c(c2)OCO3)OCCCC[C@H](C)Oc2ccc(NS(=O)(=O)c3ccc(Cl)cc3)cc2C1=O returned EWS-Fli block 9.6, LGR2 antag -5.4 and PAX8 inh HTS 76.1*.
Screening S=C(Nc1ccccc1)Nc1ccc(OCc2ccc(Cl)cc2Cl)cc1 returned TWEAK Fn14 block 31.9, LMP1 NFkB inh 77.0* and TROY NFkB inh 80.8*.
Cc1ccc(C(=O)NCC(=O)N(C)Cc2ccccc2C)s1 was read as EWS-Fli block -37.8, LGR2 antag 1.7, TWEAK Fn14 block -6.9, PAX8 inh HTS -46.4, LMP1 NFkB inh -3.1 and TROY NFkB inh -45.0.
Screening C/C=C/c1ccc([C@H]2[C@@H](CNC(=O)c3ccccc3)N(C(C)=O)[C@H]2CO)cc1 returned EWS-Fli block -3.9, LGR2 antag -14.8 and PAX8 inh HTS 8.9.
Screening C[C@H](CO)N1C[C@H](C)[C@@H](CN(C)Cc2ccc(Cl)c(Cl)c2)Oc2ccc(NS(=O)(=O)c3ccc(Cl)cc3)cc2CC1=O returned EWS-Fli block 14.6, LGR2 antag 3.4 and PAX8 inh HTS 69.6*.
`CCCN(C)C[C@@H]1OCCCC[C@@H](C)Oc2ccc(NC(=O)NC(C)C)cc2C(=O)N([C@H](C)CO)C[C@@H]1C` gave LGR2 antag 3.4 and PAX8 inh HTS -12.4.
`CCCC(=O)N1CCC2(CC1)CN[C@@H](CO)c1[nH]c3cc(OC)ccc3c12` gave EWS-Fli block -6.0 and LGR2 antag 19.6.
CCCC(/C=C/c1ccc(OC(C)=O)cc1)=C1/c2ccccc2C(=O)N1c1ccccc1 was read as EWS-Fli block -9.3, LGR2 antag -12.9, TWEAK Fn14 block 8.2, PAX8 inh HTS -10.5, LMP1 NFkB inh 0.9 and TROY NFkB inh 3.7.
`Cc1cc(C)nc(NC2=NCC(=O)N2c2ccccc2)n1` gave TWEAK Fn14 block 2.7, PAX8 inh HTS -5.5, LMP1 NFkB inh -1.7 and TROY NFkB inh -11.6.
Screening C[C@@H]1CCCCO[C@@H](CN(C)S(=O)(=O)c2ccc(F)cc2)[C@H](C)CN([C@H](C)CO)C(=O)c2cc(NS(=O)(=O)c3ccc(Cl)cc3)ccc2O1 returned EWS-Fli block 16.2, LGR2 antag 14.0 and PAX8 inh HTS 86.2*.
`Cc1cccc(N2CCN(C(=O)c3cc(S(=O)(=O)N4CCCC4)cn3C)CC2)c1C` gave EWS-Fli block 65.2*, LGR2 antag -11.8, TWEAK Fn14 block 27.4, PAX8 inh HTS 27.1, LMP1 NFkB inh -7.2 and TROY NFkB inh 17.6.
